# Screens from PubChem.
# VP16 counter – counter-screen for ROR gamma inhibitors: Gal4-VP16 reporter; Drosophila S2 Gal4-VP16 UAS-luciferase, luminescence, 20 h; Potency, µM (series often up to 53.6 µM), for inactives: top-dose activity, negative = inhibition, hits mostly inhibitors; 310,000 compounds, 3.5% hits; AID 2546;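 note: Gal4-VP16 expression switched on by copper sulfate through the metallothionein promoter; nearly all actives have a fitted effect of over 50% in size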
# KinaseGlo FLuc – Kinase-Glo luciferase inhibition (counter-screen). Q27757. Kinase-Glo luciferase, ATP luminescence, 8 min. Potency, µM (doses to about 38.3 µM), for the others: top-dose activity change, negative = inhibition, most hits filed as inhibitors. 200,000 compounds, 0.28% hits. AID 1379; note: nearly all actives have a fitted effect of over 60% in size
#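 Inhibition of Kinase-Glo luciferase light generation was assessed at 10 uM ATP in pH 7.2 imidazole buffer, with luminescence measured after eight minutes at ambient temperature.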
# RORg inh – ROR gamma (mouse) transcription inhibition. P51450. Drosophila S2 Gal4-RORgamma UAS-luciferase reporter, 20 h. Potency, µM (titrated, usually from 53.6 µM), for inactives: at the highest dose activity change, negative = inhibition, most hits filed as inhibitors. 310,000 compounds, 5.4% hits. AID 2551; note: nearly all actives have a fitted effect of over 60% in size
# Target sequence (P51450 whole entry, looked up, the tested form may be a part): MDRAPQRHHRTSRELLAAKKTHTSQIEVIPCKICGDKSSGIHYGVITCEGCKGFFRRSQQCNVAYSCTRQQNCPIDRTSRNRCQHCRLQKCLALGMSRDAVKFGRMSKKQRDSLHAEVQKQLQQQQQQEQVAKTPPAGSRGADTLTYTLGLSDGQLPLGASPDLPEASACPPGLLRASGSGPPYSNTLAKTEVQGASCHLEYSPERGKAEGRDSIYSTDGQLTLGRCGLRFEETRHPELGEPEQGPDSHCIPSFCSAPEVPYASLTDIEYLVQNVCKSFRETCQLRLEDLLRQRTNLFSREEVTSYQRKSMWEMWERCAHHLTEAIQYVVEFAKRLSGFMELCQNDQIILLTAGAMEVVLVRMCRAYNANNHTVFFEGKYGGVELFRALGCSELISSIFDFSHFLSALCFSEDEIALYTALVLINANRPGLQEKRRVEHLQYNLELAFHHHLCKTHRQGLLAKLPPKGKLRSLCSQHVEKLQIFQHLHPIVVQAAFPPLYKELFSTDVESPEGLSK
#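 Stably transfected Drosophila Schneider cells are the test system, with ROR gamma fused to Gal4 and luciferase under UAS control; luminescence is read after 20 hr of 700 uM copper sulfate induction at ambient temperature.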
# Active calls of the source: *; ? = inconclusive; . = no result given; ! = not active in a repeat; [ ] = remark or other dose. This is a sample that favours compounds with a hit; in the whole collection about 6.4% have one here. Calls come from the whole dose curve; as a rule, active = well fitted curve in the direction sought with a large enough effect; inconclusive = small, poorly fitted or top-dose-only effect, or another doubt; inactive = no such curve, though single readings can be large; an effect the other way counts as inactive or inconclusive. % is set by controls: 0 for no effect and ±100 for the full control effect; potency is the fitted concentration of half-maximal effect.
SMILES,VP16 counter,KinaseGlo FLuc,RORg inh
COc1ccccc1NC(=O)C(=O)Nc1ccccn1,-28.5%,?,17.1%
CCC(C(=O)Nc1ccc2[nH]ncc2c1)c1ccccc1 (stereo not given),-15.4%,.,32.7%
CCOc1ccc(NC(=S)Nc2cccnc2)cc1,8.9%,-5.4%,?
COc1cc(O)c(C(=O)c2ccccc2)cc1S(=O)(=O)O,7.9%,-0.8%[39.9 µM],-10.3%
COc1ccc(C(=O)OCCOc2cccc(Cl)c2)cc1S(=O)(=O)N1CCOCC1,-5.3%,.,-22.6%
Cc1nc2sc(C(N)=O)c(N)c2c2c1CCCC2,4.9%,.,5.62µM*
O=C(O)c1ccccc1/C=N/NC(=S)NCc1ccccc1,17.9%,.,-14.8%
CC(C)(C)OC(=O)N1CCC(Cc2cc(-c3ccccc3)no2)(C(=O)O)CC1,-1.1%,.,23.8%
Cc1cc(N2CCOCC2)nc2ccc(NC(=S)NCc3ccc4c(c3)OCO4)cc12,?,-1.3%,22.4µM*
CCCc1nc(SCC(=O)Nc2nccs2)c2ccccc2n1,-2.3%,.,0.6%
C[C@H](NC(=O)Cc1cc(F)cc(F)c1)C(=O)N[C@@H](C(=O)OC(C)(C)C)c1ccccc1,-6.0%,.,9.1%
CCn1cc(C2=NCCO2)c2ccccc21,-17.4%,7.6%,20µM*
O=C(NNc1nc2ccccc2s1)c1ccc(F)cc1,1.26µM*,0.6%,0.562µM*
Cc1ccc(NC(=S)Nc2cccc3cnccc23)c(C)c1,-25.9%,-1.2%,15.8µM*
O=C(NCc1ccc(Cl)cc1)N1CCN(S(=O)(=O)c2ccccc2)CC1,-3.6%,.,4.5%
CCOC(=O)c1ccc(N2CN(CC)CNC2=S)cc1,22.1%,-0.3%,-14.3%
O=C(/C=C/c1ccccc1[N+](=O)[O-])Nc1ccccc1,4.9%,-14.0%,-8.2%
COc1ccc(Nc2nc(N3CCCCC3)c3ccccc3n2)cc1,7.08µM*,-8.0%,17.8µM*
O=C(CN(Cc1ccccc1F)C(=O)c1csnn1)NCc1ccc2c(c1)OCO2,1.2%,.,19.1%
CSc1ccccc1NC(=S)Nc1ccccc1C(F)(F)F,1.2%,0.0%,?
CCCn1c(CNS(=O)(=O)c2ccc(C)cc2)nc2ccccc21,?,-0.6%,11.2µM*
COc1ccc(NC(=O)N2CC[C@@]3(CCCN(C(=O)c4ccc(OC)cc4)C3)C2)cc1,-4.7%,2.1%,-15.1%
CN(C)S(=O)(=O)c1ccc(N2CCCC2)c(C(=O)N2CCN(c3ccc([N+](=O)[O-])cc3)CC2)c1,-13.3%,5.5%,19.6%
Cc1nc2ccccc2n1Cc1ccc(Cl)cc1,10µM*,.,?
Nc1cccc(-c2nc3ncccc3o2)c1,-2.3%,.,?
SMILES,VP16 counter,KinaseGlo FLuc,RORg inh
Cc1ccc(-c2nc3cc(N)ccc3o2)c(C)c1,-23.0%,-9.5%,11.2µM*
Cc1cccc(NC(=O)NNC(=O)c2c(Cl)c(C)nn2C)c1,-14.7%,-0.2%,?
Cc1c(Cl)cccc1NC(=O)c1cc(-c2ccccc2O)n[nH]1,1.1%,-0.1%,7.9%
Cc1ccc2c(c1)[nH]c1c(=O)n(CCC3=CCCCC3)cnc12,-9.7%,-2.2%,41.3%
CC(=O)N1c2ccc(S(=O)(=O)N3CCC(C(=O)Nc4cccc(C)c4)CC3)cc2CC1C (stereo not given),?,.,43.5%
COc1ccc(-c2nnc(-c3cc4ccccc4oc3=O)o2)cc1,0.3%,3.7%,?
O=C(CCC1CCCN(C(=O)c2ccoc2)C1)NCc1ccccc1F (stereo not given),6.4%,-1.0%,?
COc1ccccc1CCNC(=O)C(=O)NCC1OCCN1S(=O)(=O)c1ccc([N+](=O)[O-])cc1 (stereo not given),?,.,-4.4%
NC(=O)[C@H]1O[C@@H](O)[C@H](O)[C@@H](O)[C@@H]1O,-9.0%,.,0.3%
O=C(c1ccc(F)cc1)C1CCN(CCn2c(=S)[nH]c3ccccc3c2=O)CC1,14.1µM*!,-1.2%,7.94µM*!
COc1cccc(-c2nnc3n2N=C(c2ccc(OC)cc2OC)CS3)c1,7.94µM*,.,?
Cn1c(=O)c2ncn(CC(=O)NCCOCc3ccccc3Cl)c2n(C)c1=O,0.1%,-6.0%,19.6%
COc1cccc(CN2CCC(N(CCc3ccccc3)Cc3ccccc3)CC2)c1OC,-26.4%,2.8%,-7.7%
COCCCn1cnc2c(c1=O)c1nc3ccccc3nc1n2-c1ccc(C)cc1,3.7%,-1.8%,1.6%
Cc1cc(NS(=O)(=O)c2cc(Cl)sc2Cl)no1,-3.6%,.,19.1%
CCC1CCCCN1S(=O)(=O)c1ccc(NC(=O)C2CCN(C(=O)c3ccco3)CC2)cc1 (stereo not given),6.7%,.,9.1%
CC(Sc1nnnn1-c1ccc(Cl)cc1)C(=O)NCC(=O)Nc1ccc(F)c(F)c1F (stereo not given),0.6%,-0.1%,?
CCN(CC)S(=O)(=O)c1ccc(C)c(NC(=O)CSc2nc3ccc(C)cc3[nH]2)c1,-4.3%,-2.1%,?
O=C(COC(=O)c1ccc(O)cc1)NCC1CCCO1 (stereo not given),14.3%,0.1%,7.6%
CCC(C)(C)NC(=O)CN(C(=O)CNS(=O)(=O)c1ccc(F)cc1)c1ccc2c(c1)OCCO2,-4.1%,.,25.5%
CCOc1ccc(NC(=S)NN(C)C(=S)Nc2ccc(OCC)cc2)cc1,?,-5.7%,7.94µM*
CC1CCN(c2nc(/C=C/c3ccccc3)nc3ccccc23)CC1,?,2.2%,15.8µM*
COC(=O)c1ccc(C(=O)NC(=S)Nc2nc3c(s2)CC(C)CC3)cc1 (stereo not given),2µM*,-3.8%,1µM*
CC1CC(C)CN(C(=O)CSc2nnc(-c3ccc(Cl)s3)o2)C1 (stereo not given),-13.3%,-0.8%,1.3%
CNC(=S)Nc1ccccc1-c1ccccc1,?,-3.2%,11.2µM*
SMILES,VP16 counter,KinaseGlo FLuc,RORg inh
CCC(=O)NC(=S)Nc1ccc(NC(=O)c2ccc(Br)o2)cc1,9.4%,3.9%,11.2µM*
Cc1cc(C(=O)CSc2nnc3ccccn23)c(C)n1-c1ccccc1,2.82µM*,-14.4%,5.01µM*
CCN(CC)S(=O)(=O)c1ccc(OC)c(NC(=O)C2CC(=O)N(c3ccc(C)cc3)C2)c1 (stereo not given),-2.9%,0.5%,?
CCC(Sc1nnc(C)c(=O)[nH]1)C(=O)Nc1cccc2ccccc12 (stereo not given),-9.9%,.,1.8%
CSCCC(NC(N)=O)C(=O)Nc1cccc(C#N)c1 (stereo not given),-6.3%,7.9%,4.0%
O=C(Cn1ccc2cc(S(=O)(=O)N3CCCC3)ccc21)NCc1ccco1,-2.8%,.,69.3%
CC1Cc2ccccc2N1C(=S)NC(=O)C1(C)CC1(Cl)Cl (stereo not given),2.24µM*,0.6%,0.631µM*
O=C(Nc1nn[nH]n1)c1nc(-c2ccccc2)cc(=O)[nH]1,.,-1.0%[7.66 µM],.
COc1ccc(C(=O)N/N=C/c2ccccc2C(=O)O)cc1OC,-5.8%,.,-3.9%
Cc1ccc(S(=O)(=O)Nc2cc(C)cn(Cc3ccccc3)c2=O)cc1,14.1µM*,.,?
COc1cc(CC(NC(C)=O)C(=O)NC2CCN(S(=O)(=O)c3ccc(NC(C)=O)cc3)CC2)cc(OC)c1 (stereo not given),-0.5%,.,-15.9%
S=c1[nH]nc(COc2ccccc2)n1/N=C/c1ccc(Br)cc1,-29.8%,.,?
O=C(N/N=C/c1ccc(Br)s1)c1ccncc1,1µM*,-0.4%,0.794µM*
